# Results filed as inconclusive are left out. Calls of active or inactive are those of the source. The call rests on the fitted dose curve; in most records, active means well fitted activation curve with a large enough effect; inconclusive means small, poorly fitted or top-dose-only effect; inactive means no such curve, though single readings can be large or run the other way.
# Biological target: Relaxin receptor 1 (Homo sapiens) (UniProt Q9HBX9)
# Assay: qHTS Assay for Agonists of the Relaxin Receptor RXFP1: RXFP1 Hit Validation; further: nearly all actives have a fitted effect of over 65% in size;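 on activation: cAMP rise lowers the TR-FRET signal in lysed cells with PDE4 inhibitor present; 0% = buffer-only basal and 100% = 29 nM porcine relaxin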
# Settings: HEK293T-RXFP1 cAMP TR-FRET, 30 min; series mostly up to 115 µM; activation: at the top concentration
# Potency means the concentration at half of the fitted maximal effect.
# Chain of Relaxin receptor 1 (Homo sapiens) (Q9HBX9 whole entry, looked up): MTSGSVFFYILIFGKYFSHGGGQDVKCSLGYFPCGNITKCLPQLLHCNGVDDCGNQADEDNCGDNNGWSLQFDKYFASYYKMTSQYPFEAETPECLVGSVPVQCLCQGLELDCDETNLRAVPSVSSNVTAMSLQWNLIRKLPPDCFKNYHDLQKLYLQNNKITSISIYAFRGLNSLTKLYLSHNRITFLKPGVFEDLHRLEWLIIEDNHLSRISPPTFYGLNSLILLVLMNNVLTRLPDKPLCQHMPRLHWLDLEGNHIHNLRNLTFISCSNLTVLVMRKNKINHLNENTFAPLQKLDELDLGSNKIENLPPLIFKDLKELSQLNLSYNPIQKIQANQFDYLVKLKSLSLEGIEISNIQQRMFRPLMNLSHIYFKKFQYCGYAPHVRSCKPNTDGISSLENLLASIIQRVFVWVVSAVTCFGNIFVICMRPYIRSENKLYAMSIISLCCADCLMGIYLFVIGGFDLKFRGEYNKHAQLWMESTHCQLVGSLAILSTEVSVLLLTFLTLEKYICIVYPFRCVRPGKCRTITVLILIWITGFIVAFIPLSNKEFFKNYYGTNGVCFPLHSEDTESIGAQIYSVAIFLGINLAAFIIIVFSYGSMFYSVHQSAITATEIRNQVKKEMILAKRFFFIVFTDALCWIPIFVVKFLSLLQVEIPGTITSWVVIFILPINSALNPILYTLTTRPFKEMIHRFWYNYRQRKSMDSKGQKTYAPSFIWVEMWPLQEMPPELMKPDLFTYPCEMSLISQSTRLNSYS
Structure (SMILES),Potency,activation
O=S(=O)(c1cccc(-c2cn3cccnc3n2)c1)N1CCOCC1,27.5 µM (active),
O=C(O)c1ccc(CN2C(=O)c3ccc(C(=O)O)cc3C2=O)cc1,,0.0336% (inactive)
CC1(C)Cc2c(sc3ncnc(NN)c23)CO1,,25.2% [at 45 µM] (inactive)
CC(C)c1ccccc1NC(=O)c1ccccc1NC(=O)C1CCCCC1,,5.99% [at 125 µM] (inactive)
CCc1ccc2n(-c3ccc(OC)cc3)c([S-])c(C(=O)Nc3cc(C)cc(C)c3)[n+]2c1,24.5 µM (active),
COc1ccc(Cl)cc1-c1n[nH]c(=S)o1,6.15 µM (active),
CCN(CC)CCCCCC(=O)Nc1ccccc1C(=O)Nc1ccccc1,,-3.6% [at 125 µM] (inactive)
O=C(O)CNC(=O)c1ccccc1NC(=O)c1ccco1,,2.24% [at 125 µM] (inactive)
O=C(Nc1ccccc1C(=O)Nc1ccccc1C(=O)NCc1ccco1)c1ccco1,21.9 µM (active),
CC(C)C(=O)Nc1ccc(Nc2ccccc2)cc1,,-7.21% (inactive)
CCN(CC)S(=O)(=O)c1ccc(N2CCOCC2)c(NC(=O)c2cc([N+](=O)[O-])ccc2Cl)c1,,14.6% (inactive)
Cc1cc(C)c(NC(=O)CS(=O)CC(=O)Nc2ccc(F)cc2F)c(C)c1 (stereo not given),,3.66% (inactive)
CCc1cc2c(=O)nc3n(c2s1)Cc1ccccc1/C3=C(/O)c1cccc([N+](=O)[O-])c1,5.3 µM (active),
O=C(Nc1ccccc1C(=O)N1CCOCC1)c1ccco1,,3.67% [at 125 µM] (inactive)
COCCNC(=O)C(OC(=O)c1nsc(Cl)c1Cl)C(C)C (stereo not given),,24.3% (inactive)
Cc1ccc(C(=O)Nc2cccc(C(F)(F)F)c2)cc1NC(=O)c1cnnc2ccccc12,,7.81% (inactive)
c1ccc(COn2nnc3ccccc32)c(COn2nnc3ccccc32)c1,,7.76% [at 45 µM] (inactive)
CC(C)n1c(CN2CCN(C(=O)c3ccco3)CC2)nc2c1c(=O)n(C)c(=O)n2C,,28.8% (inactive)

Structure (SMILES),Potency,activation
Brc1ccc2ncnc(NCc3cccnc3)c2c1,38.9 µM (active),
Cc1cccc(N2C(=O)C(O)=C(C(=O)c3cccs3)C2c2ccc(C(C)C)cc2)n1 (stereo not given),,22% (inactive)
O=C(CN1C(=O)c2cccc3cccc(c23)C1=O)NCCN1CCOCC1,,28.1% [at 45 µM] (inactive)
O=[N+]([O-])c1cc2c(c(CSc3nnc4ccccn34)c1)OCOC2,30.9 µM (active),
O=C(CCc1nnc2ccc(NCCCN3CCCC3=O)nn12)NCc1ccccc1Cl,,2.42% (inactive)
CCc1nn(CC(=O)NCCCN2CCOCC2)c(=O)c2cc3sccc3n12,,27.9% (inactive)
Cc1cc(Br)c2nc3c(c(C(=O)O)c2c1)CCCCC3,1.94 µM (active),
CCCc1nc(SCC(=O)NCC2CCCO2)c2c(=O)n(C)c(=O)n(C)c2n1 (stereo not given),,26.1% [at 45 µM] (inactive)
CC1CCCCN1C(=O)c1ccccc1NC(=O)c1ccco1 (stereo not given),,-6.44% [at 125 µM] (inactive)
CN(Cc1ccccc1)C(=O)c1ccccc1NC(=O)c1ccco1,,1.27% [at 125 µM] (inactive)
Cc1cccc(C(=O)Nc2ccccc2C(=O)NCc2ccco2)c1,,9.91% [at 125 µM] (inactive)
CC1CCN(S(=O)(=O)c2ccc3nc(N4CCN(c5ccccc5)CC4)ccc3c2)CC1,12.3 µM (active),
O=C(Oc1ccccc1)Oc1ccc2c(c1)oc(=O)c1ccccc12,21.8 µM (active),
Cn1c(N)c(C(=O)CSc2nn(-c3ccc(F)cc3)c(=S)s2)c(=O)n(C)c1=O,21.8 µM (active),
NC(=S)c1cc2ccc(O)cc2oc1=O,7.74 µM (active),
Cn1c(N)c(C(=O)CSc2nnc(NC3CCCCC3)s2)c(=O)n(C)c1=O,,-27% (inactive)
O=C(O)c1ccc(N2C(=O)c3cccc4c(C(=O)O)ccc(c34)C2=O)cc1,,27.2% [at 45 µM] (inactive)

# From PubChem BioAssay AID489012 (National Center for Advancing Translational Sciences (NCATS), 2010)
